# What was measured:
# Test in all cases: protein-binding microarray (PBM); PBM: ~300 nM protein, 6 mM HEPES pH 7.8, 80 mM KCl, 0.5 mM EDTA, 0.5 mM EGTA, 6% glycerol, 35 ng/ul poly-dIdC, 1% milk, 1 h, room temperature; Ap Aiptasia and Nv Nematostella (sea anemones) / Co Capsaspora / Aq Amphimedon (sponge) / Dm Drosophila / Hu human; RHD is the Rel homology domain; high values mean tight binding
# Settings in all cases: dsDNA, one strand shown
# [1] = target: T1, GST-Ap-NF-kB RHD (Exaiptasia pallida (Aiptasia), UniProt A0A913YAJ5 2-422)
# T1 sequence: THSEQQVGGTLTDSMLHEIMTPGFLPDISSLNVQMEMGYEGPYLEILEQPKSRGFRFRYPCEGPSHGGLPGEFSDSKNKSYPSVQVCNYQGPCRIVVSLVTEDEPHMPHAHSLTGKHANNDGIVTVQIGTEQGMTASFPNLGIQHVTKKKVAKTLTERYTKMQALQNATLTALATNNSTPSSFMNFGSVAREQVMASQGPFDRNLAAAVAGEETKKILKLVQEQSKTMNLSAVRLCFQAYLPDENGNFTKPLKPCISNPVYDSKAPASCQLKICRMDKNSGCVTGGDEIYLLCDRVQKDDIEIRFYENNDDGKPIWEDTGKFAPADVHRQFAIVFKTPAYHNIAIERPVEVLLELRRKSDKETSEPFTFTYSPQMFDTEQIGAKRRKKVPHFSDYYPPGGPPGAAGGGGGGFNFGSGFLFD
# [2] = target: T2, GST-Nv-NF-kB (Cys allele) (Nematostella vectensis, UniProt E5G601 2-411)
# T2 sequence: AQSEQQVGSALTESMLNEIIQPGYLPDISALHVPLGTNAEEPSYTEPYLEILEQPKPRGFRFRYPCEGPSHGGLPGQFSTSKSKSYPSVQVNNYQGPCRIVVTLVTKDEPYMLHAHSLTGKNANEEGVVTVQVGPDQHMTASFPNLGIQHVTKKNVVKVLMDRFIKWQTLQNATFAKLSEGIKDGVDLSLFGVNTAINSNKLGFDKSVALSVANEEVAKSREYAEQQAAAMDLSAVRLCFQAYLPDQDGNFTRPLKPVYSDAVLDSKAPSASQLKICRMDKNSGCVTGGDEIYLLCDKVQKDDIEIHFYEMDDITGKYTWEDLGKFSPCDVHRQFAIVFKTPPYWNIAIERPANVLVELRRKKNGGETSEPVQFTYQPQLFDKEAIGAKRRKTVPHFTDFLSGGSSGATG
# [3] = target: T3, GST-Co-NF-kB (Capsaspora owczarzaki, UniProt F1ARL5 200-546)
# T3 sequence: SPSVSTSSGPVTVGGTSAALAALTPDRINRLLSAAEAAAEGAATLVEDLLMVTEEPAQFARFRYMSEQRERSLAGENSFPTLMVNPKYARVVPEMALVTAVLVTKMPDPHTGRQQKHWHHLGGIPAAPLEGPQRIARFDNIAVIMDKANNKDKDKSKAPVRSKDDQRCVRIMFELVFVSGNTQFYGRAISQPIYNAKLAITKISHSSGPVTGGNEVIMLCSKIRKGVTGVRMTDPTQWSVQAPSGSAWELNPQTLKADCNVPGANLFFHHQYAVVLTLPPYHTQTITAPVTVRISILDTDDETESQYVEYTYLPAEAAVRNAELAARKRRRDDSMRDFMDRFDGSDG
# [4] = target: T4, GST-Dm-Relish (Drosophila melanogaster, UniProt Q94527 99-473)
# T4 sequence: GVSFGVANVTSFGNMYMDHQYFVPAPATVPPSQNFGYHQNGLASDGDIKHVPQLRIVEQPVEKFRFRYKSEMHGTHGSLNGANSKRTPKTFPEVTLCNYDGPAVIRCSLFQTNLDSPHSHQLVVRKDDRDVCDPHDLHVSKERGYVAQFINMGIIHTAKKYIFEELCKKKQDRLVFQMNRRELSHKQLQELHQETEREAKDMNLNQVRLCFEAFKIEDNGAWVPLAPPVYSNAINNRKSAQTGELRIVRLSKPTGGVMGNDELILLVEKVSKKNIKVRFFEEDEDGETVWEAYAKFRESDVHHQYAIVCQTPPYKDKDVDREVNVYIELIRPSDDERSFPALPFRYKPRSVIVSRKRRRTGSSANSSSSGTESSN
# [5] = target: T5, GST-Aq-NF-kB (Amphimedon queenslandica, UniProt A9Y5G7 2-389)
# T5 sequence: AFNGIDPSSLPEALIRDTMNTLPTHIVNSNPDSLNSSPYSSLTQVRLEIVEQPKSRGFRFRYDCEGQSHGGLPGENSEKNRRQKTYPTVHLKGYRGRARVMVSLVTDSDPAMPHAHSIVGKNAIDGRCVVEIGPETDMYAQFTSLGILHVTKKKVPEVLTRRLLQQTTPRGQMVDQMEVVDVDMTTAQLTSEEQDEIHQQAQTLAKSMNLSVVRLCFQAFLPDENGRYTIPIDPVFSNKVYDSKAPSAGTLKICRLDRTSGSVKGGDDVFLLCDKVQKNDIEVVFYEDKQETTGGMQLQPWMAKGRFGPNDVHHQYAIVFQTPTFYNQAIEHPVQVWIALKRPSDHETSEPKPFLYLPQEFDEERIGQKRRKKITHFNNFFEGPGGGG
Sequence,binding signal [1] [z-score],binding signal [2] [z-score],binding signal [3] [z-score],binding signal [4] [z-score],binding signal [5] [z-score]
CCGATTAACATCAAAACAGTCCCTGATGTTAATCGGGTCTTGATTCGCTTGACGCTGCTG,4.53,5.79,1.26,3.28,6.16
CCGATTAACATCACGGGAAACTCTGATGTTAATCGGGTCTTGATTCGCTTGACGCTGCTG,3.67,4.12,4.3,1.55,4.35
CCGATTAACATCAGGAGACTCCCTGATGTTAATCGGGTCTTGATTCGCTTGACGCTGCTG,2.16,2.35,1.37,1.79,5.19
CCGATTAACATCAGGAACACCCCTGATGTTAATCGGGTCTTGATTCGCTTGACGCTGCTG,3.14,1.33,1.86,3.5,4.23
CCGATTAACATCACAGCCCCCCCTGATGTTAATCGGGTCTTGATTCGCTTGACGCTGCTG,4.64,3.58,3.34,4.81,3.82
CCGATTAACATCACCGCCCCACGTGATGTTAATCGGGTCTTGATTCGCTTGACGCTGCTG,1.95,1.73,1.4,1.95,1.28
CCGATTAACATCACGGAGTCCCCTGATGTTAATCGGGTCTTGATTCGCTTGACGCTGCTG,6.33,4.74,2.46,7.32,4.65
CCGATTAACATCACCCCTCCCCATGATGTTAATCGGGTCTTGATTCGCTTGACGCTGCTG,3.7,2.55,3.58,3.67,2.92
CCGATTAACATCAGGGCAGCCCCTGATGTTAATCGGGTCTTGATTCGCTTGACGCTGCTG,4.41,4.88,1.25,4.16,7.43
CCGATTAACATCAGGGGAAGGTATGATGTTAATCGGGTCTTGATTCGCTTGACGCTGCTG,3.33,4.71,5.15,2.58,3.96
CCGATTAACATCAGGGGCAACCCTGATGTTAATCGGGTCTTGATTCGCTTGACGCTGCTG,2.71,2.89,2.31,3.06,5.52
CCGATTAACATCACGTATTTCCCTGATGTTAATCGGGTCTTGATTCGCTTGACGCTGCTG,3.32,4.03,3.79,4.26,3.99
CCGATTAACATCAGGGGGACAAATGATGTTAATCGGGTCTTGATTCGCTTGACGCTGCTG,4.37,4.84,7.51,2.64,4.19
CCGATTAACATCAAGCAACCCCCTGATGTTAATCGGGTCTTGATTCGCTTGACGCTGCTG,5.23,3.34,2.21,5.19,4.14
CCGATTAACATCAAGCACCCCCTTGATGTTAATCGGGTCTTGATTCGCTTGACGCTGCTG,4.4,3.21,1.76,2.85,4.66
CCGATTAACATCAAGGATTTCCCTGATGTTAATCGGGTCTTGATTCGCTTGACGCTGCTG,4.49,6.09,3.24,6.12,6.2
CCGATTAACATCAGGGAATTATATGATGTTAATCGGGTCTTGATTCGCTTGACGCTGCTG,4.16,6.68,4.16,3.26,6.69
CCGATTAACATCAAGGAATACCCTGATGTTAATCGGGTCTTGATTCGCTTGACGCTGCTG,4.85,5.51,1.33,7.24,5.58
CCGATTAACATCAGGGAAAAAACTGATGTTAATCGGGTCTTGATTCGCTTGACGCTGCTG,2.85,4.45,5.17,5.49,5.31
CCGATTAACATCAGGGGATAAAATGATGTTAATCGGGTCTTGATTCGCTTGACGCTGCTG,4.6,5.11,7.5,3.31,4.05
CCGATTAACATCAGGGATTTCTATGATGTTAATCGGGTCTTGATTCGCTTGACGCTGCTG,4.28,4.04,1.22,5.1,4
CCGATTAACATCAGGAGATTCCCTGATGTTAATCGGGTCTTGATTCGCTTGACGCTGCTG,3.76,5.47,2.78,4.79,7.56
CCGATTAACATCAGGGAAAGAACTGATGTTAATCGGGTCTTGATTCGCTTGACGCTGCTG,1.89,3.99,2.55,6.83,4.9
CCGATTAACATCAAATCATCCCCTGATGTTAATCGGGTCTTGATTCGCTTGACGCTGCTG,4.78,5.38,5.87,4.06,5.27
CCGATTAACATCACGGGTTTCCCTGATGTTAATCGGGTCTTGATTCGCTTGACGCTGCTG,3.92,4.58,4.46,7.38,5.5
CCGATTAACATCAAAACAACCCCTGATGTTAATCGGGTCTTGATTCGCTTGACGCTGCTG,3.57,3.44,2.54,2.68,4.83
CCGATTAACATCAGGGGAACACATGATGTTAATCGGGTCTTGATTCGCTTGACGCTGCTG,4.8,5.02,6.41,4.31,4.1

# Source: article PMC5700166
